Measurements from PubChem BioAssay (Tox21).
Records with an inconclusive call do not appear. Active and inactive are the calls of the source. Unless noted, calls follow the shape of the dose curve; as a rule, active = well fitted curve in the direction sought with a large enough effect in the repeat runs; inconclusive = weak or mixed curves; inactive = no such curve, though single readings can be large; an effect the other way counts as inactive or inconclusive.

Columns and labels:
[1] = A CellTox Green Cytotoxicity Assay to monitor cytotoxicity in HepG2 cells - 24 hour (AID 1224878); also: nearly all actives have a fitted effect of over 45% in size
Method in brief: (§1)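 HepG2 cells, 600/well, preincubated 5 h with CellTox Green dye, then exposed to Tox21 compounds in DMSO at 37 C for up to 40 h. Dead-cell DNA fluorescence read at the indicated time point.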

[2] = A CellTox Green Cytotoxicity Assay to monitor cytotoxicity in HepG2 cells - 40 hour (AID 1224879); also: nearly all actives have a fitted effect of over 40% in size
Method in brief: as §1

[3] = qHTS RealTime-Glo MT Cell Viability Assay in HEK293 cells - 0 hour (AID 1224880); also: top concentration of the series differs between compounds; nearly all actives have a fitted effect of over 45% in size
Method in brief: (§2)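 600 cells/well were plated with the nonlytic NanoLuc/prosubstrate reagent, pre-incubated 5 h, then given 23 nL of compound in DMSO. Incubation at 37 C for 40 h, with luminescence from viable-cell-reduced substrate read repeatedly from 0 h.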

[4] = A CellTox Green Cytotoxicity Assay to monitor cytotoxicity in HEK293 cells - 32 hour (AID 1224881); also: nearly all actives have a fitted effect of over 40% in size
Method in brief: (§3)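 HEK293 cells, 600/well, were preincubated 5 hours and then exposed to compounds at 37 C for up to 40 hours. A cell-impermeant cyanine dye staining dead-cell DNA was read by fluorescence at 0, 8, 16, 24, 32 and 40 h time points.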

[5] = A CellTox Green Cytotoxicity Assay to monitor cytotoxicity in HepG2 cells - 0 hour (AID 1224882); also: nearly all actives have a fitted effect of over 35% in size
Method in brief: as §1

[6] = A CellTox Green Cytotoxicity Assay to monitor cytotoxicity in HepG2 cells - 32 hour (AID 1224883); also: nearly all actives have a fitted effect of over 50% in size
Method in brief: as §1

[7] = A CellTox Green Cytotoxicity Assay to monitor cytotoxicity in HEK293 cells - 8 hour (AID 1224884); also: nearly all actives have a fitted effect of over 35% in size
Method in brief: as §3

[8] = qHTS RealTime-Glo MT Cell Viability Assay in HepG2 cells - 16 hour (AID 1224885); also: nearly all actives have a fitted effect of over 50% in size
Method in brief: (§4)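 Cell number in HepG2 cultures estimated from NanoLuc luminescence generated by metabolic reduction of a prosubstrate by living cells. The homogeneous, nonlytic format allowed repeated reads at 0, 8, 16, 24, 32 and 40 h of compound exposure.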

[9] = qHTS RealTime-Glo MT Cell Viability Assay in HEK293 cells - 24 hour (AID 1224886); also: top concentration of the series differs between compounds; nearly all actives have a fitted effect of over 50% in size
Method in brief: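 Homogeneous bioluminescent viability format in HEK293 cells (600 cells/well). Following 5 h at 37 C/5% CO2, 23 nL compound was pintooled; the signal was measured repeatedly during 40 h incubation.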

[10] = qHTS RealTime-Glo MT Cell Viability Assay in HEK293 cells - 8 hour (AID 1224887); also: top concentration of the series differs between compounds; nearly all actives have a fitted effect of over 50% in size
Method in brief: as §2

[11] = A CellTox Green Cytotoxicity Assay to monitor cytotoxicity in HEK293 cells - 16 hour (AID 1224888); also: nearly all actives have a fitted effect of over 35% in size
Method in brief: as §3

[12] = qHTS RealTime-Glo MT Cell Viability Assay in HepG2 cells - 0 hour (AID 1224889); also: nearly all actives have a fitted effect of over 50% in size
Method in brief: as §4

[13] = A CellTox Green Cytotoxicity Assay to monitor cytotoxicity in HepG2 cells - 8 hour (AID 1224890); also: nearly all actives have a fitted effect of over 45% in size
Method in brief: as §1

[14] = qHTS assay to identify small molecule antagonists of the estrogen receptor alpha (ER-alpha) signaling pathway using the BG1 cell line in the presence of 0.1 nM 17-beta-estradiol - cell viability counter screen (AID 1259241); also: nearly all actives have a fitted effect of over 40% in size
Method in brief: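 CellTiter-Fluor read (30 min, 37C) on ER-alpha/ERE-luc VM7Luc4E2 cells; 22 hr compound treatment; agonist 0.1 nM E2 final; same-well multiplex.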

[15] = qHTS assay to identify small molecule antagonists of the androgen receptor (AR) signaling pathway using the MDA cell line in the presence of 0.5 nM R1881 - cell viability counter screen (AID 1259242); also: nearly all actives have a fitted effect of over 45% in size
Method in brief: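 MDA-kb2 cells (MMTV-luciferase, AR/GR responsive) were treated with compounds plus 0.5 nM R1881 (final) for 16 hr at 37C, 0% CO2. Viability was then read in the same wells as live-cell protease fluorescence (CellTiter-Fluor, 30 min).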

[16] = biological target: Androgen receptor (Homo sapiens) (UniProt P10275); test: qHTS assay to identify small molecule antagonists of the androgen receptor (AR) signaling pathway using the MDA cell line in the presence of 0.5 nM R1881 (AID 1259243); also: nearly all actives have a fitted effect of over 50% in size
Method in brief: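 MDA-kb2 cells (MMTV-luciferase, responsive to AR and GR) at 3,000/well, rested 5 h at 37C, 0% CO2, then given compounds plus 0.5 nM R1881 (final) for 16 hr. Luciferase read with ONE-Glo after 30 min at room temperature.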

[17] = qHTS assay to identify small molecule HDAC inhibitors (AID 1259364)
Method in brief: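 Wild-type HCT-116 cells, plated overnight at 37 C, exposed to compounds 2 hr at 37 C; luminogenic HDAC-Glo substrate then added 30 min at room temperature. Luminescence reports relative endogenous class I/II HDAC activity.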

[18] = qHTS assay to identify small molecule HDAC inhibitors - cell viability counter screen (AID 1259365)
Method in brief: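 To flag cytotoxic hits, 1,500 wild-type HCT-116 cells per well, plated the day before, receive test compounds for 2hr at 37 C before CellTiter-Glo reagent and a luminescence read.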

[19] = biological target: Estrogen receptor (Homo sapiens) (UniProt P03372); test: qHTS assay to identify small molecule antagonists of the estrogen receptor alpha (ER-alpha) signaling pathway using the BG1 cell line in the presence of 0.1 nM 17-beta-estradiol (AID 1259244); also: nearly all actives have a fitted effect of over 50% in size
Method in brief: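 VM7Luc4E2 cells (endogenous full-length ER-alpha, 4×ERE-luciferase), kept 5 days in phenol red-free, charcoal-stripped FBS medium; 4,000 cells/well. Compounds added with 0.1 nM (final) 17beta-estradiol, 22 hr at 37C; luminescence read with ONE-Glo after 30 min.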

[20] = qHTS assay to identify small molecule phospholipidosis (PLD) inducers (AID 1259344; active = well fitted curve in the direction sought with a large enough effect; an effect the other way counts as inactive or inconclusive)
Method in brief: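 HepG2 cells grown on collagen I take up LipidTOX Red while exposed to compound for 24 h; after fixation they are imaged at 20x and pit metrics are extracted.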
% is scaled to controls: 0 for no effect and ±100 for the full control effect.

Estrogen receptor (Homo sapiens), sequence (P03372 whole entry, looked up): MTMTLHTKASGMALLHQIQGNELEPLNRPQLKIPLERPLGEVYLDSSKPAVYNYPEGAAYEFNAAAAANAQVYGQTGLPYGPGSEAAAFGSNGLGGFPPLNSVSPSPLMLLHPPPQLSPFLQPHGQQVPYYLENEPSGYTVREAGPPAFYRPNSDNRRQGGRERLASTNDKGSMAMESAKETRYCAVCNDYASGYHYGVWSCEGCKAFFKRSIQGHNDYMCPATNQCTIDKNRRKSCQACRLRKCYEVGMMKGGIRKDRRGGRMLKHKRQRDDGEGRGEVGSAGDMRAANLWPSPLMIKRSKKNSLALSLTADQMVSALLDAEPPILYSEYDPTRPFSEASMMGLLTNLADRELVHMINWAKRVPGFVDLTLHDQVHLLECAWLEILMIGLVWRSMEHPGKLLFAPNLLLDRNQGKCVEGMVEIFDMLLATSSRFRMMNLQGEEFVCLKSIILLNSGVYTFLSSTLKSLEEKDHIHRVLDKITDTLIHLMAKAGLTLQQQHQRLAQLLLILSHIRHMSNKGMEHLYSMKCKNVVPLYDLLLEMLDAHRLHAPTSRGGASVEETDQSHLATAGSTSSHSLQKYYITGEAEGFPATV
Androgen receptor (Homo sapiens), sequence (P10275 whole entry, looked up): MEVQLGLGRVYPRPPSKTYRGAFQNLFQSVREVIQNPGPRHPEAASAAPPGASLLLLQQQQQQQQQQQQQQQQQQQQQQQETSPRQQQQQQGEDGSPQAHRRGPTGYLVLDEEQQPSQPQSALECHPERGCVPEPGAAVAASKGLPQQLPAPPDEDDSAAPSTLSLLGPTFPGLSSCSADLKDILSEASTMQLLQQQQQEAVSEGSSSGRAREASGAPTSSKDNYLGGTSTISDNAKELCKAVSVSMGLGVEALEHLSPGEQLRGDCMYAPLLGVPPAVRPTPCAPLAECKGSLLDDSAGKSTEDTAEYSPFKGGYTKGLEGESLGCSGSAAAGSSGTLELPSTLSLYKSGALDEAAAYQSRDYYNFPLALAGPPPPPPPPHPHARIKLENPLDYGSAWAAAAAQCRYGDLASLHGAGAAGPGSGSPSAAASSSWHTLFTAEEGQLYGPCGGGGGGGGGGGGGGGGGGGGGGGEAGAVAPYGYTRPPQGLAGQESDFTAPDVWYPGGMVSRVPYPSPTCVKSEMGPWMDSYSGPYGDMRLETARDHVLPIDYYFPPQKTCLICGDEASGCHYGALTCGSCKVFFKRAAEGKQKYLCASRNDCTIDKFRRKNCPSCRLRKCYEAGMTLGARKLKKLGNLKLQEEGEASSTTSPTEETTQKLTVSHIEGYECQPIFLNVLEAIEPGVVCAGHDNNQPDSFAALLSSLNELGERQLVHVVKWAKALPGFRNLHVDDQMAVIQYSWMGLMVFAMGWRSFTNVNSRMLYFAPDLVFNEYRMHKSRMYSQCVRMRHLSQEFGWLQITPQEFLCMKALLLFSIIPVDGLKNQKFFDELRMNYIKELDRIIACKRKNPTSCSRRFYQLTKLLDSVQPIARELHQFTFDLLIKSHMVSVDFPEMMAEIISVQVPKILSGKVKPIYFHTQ

CC1(C)C(=O)C(C)(C)C1=O
inactive: Potency [1] | Potency [2] | Potency [3] | Potency [4] | Potency [5] | Potency [6] | Potency [7] | outcome [8] | outcome [9] | outcome [10] | Potency [11] | Potency [12] | Potency [13] | outcome [14] | outcome [15] | Potency [16] | Potency [17] | outcome [18]

CC(C)C(=O)Nc1cccc(C2CN3CCSC3=N2)c1 (stereo not given)
inactive: Potency [1] | Potency [2] | Potency [3] | Potency [4] | Potency [5] | Potency [6] | Potency [7] | outcome [8] | outcome [9] | outcome [10] | Potency [11] | Potency [12] | Potency [13] | outcome [14] | outcome [15] | Potency [16] | outcome [19] | outcome [18]

COc1cc(OC)cc(OC)c1
inactive: Potency [1] | Potency [2] | Potency [3] | Potency [4] | Potency [5] | Potency [6] | Potency [7] | outcome [8] | outcome [9] | outcome [10] | Potency [11] | Potency [12] | Potency [13] | outcome [14] | outcome [15] | Potency [16] | outcome [19] | Potency [20] | Potency [17] | outcome [18]

COc1cc(S(N)(=O)=O)cc(C(=O)O)c1OC
inactive: Potency [1] | Potency [2] | Potency [3] | Potency [4] | Potency [5] | Potency [6] | Potency [7] | outcome [8] | outcome [9] | outcome [10] | Potency [11] | Potency [12] | Potency [13] | outcome [14] | outcome [15] | outcome [19] | Potency [17]

COCc1nnc(-c2ccc[n+]([O-])c2)n1-c1c(Cl)c(Cl)cc2[nH]c(=O)c(=O)[nH]c12
inactive: Potency [1] | Potency [2] | Potency [3] | Potency [4] | Potency [5] | Potency [6] | Potency [7] | outcome [8] | outcome [9] | outcome [10] | Potency [11] | Potency [12] | Potency [13] | outcome [14] | outcome [15] | Potency [16] | outcome [19] | outcome [18]

O=C1c2ccccc2C(=O)N1CO
inactive: Potency [1] | Potency [2] | Potency [3] | Potency [4] | Potency [5] | Potency [6] | Potency [7] | outcome [8] | outcome [9] | outcome [10] | Potency [11] | Potency [12] | Potency [13] | outcome [14] | outcome [15] | Potency [16] | outcome [19] | Potency [17] | outcome [18]

COc1cnc(NS(=O)(=O)c2ccc(N)cc2)nc1
inactive: Potency [1] | Potency [2] | Potency [3] | Potency [4] | Potency [5] | Potency [6] | Potency [7] | outcome [8] | outcome [9] | outcome [10] | Potency [11] | Potency [12] | Potency [13] | outcome [14] | outcome [15] | outcome [19] | Potency [20]

CC(=O)SCC(CC(=O)c1ccc(C)cc1)C(=O)O (stereo not given)
inactive: Potency [1] | Potency [2] | Potency [3] | Potency [4] | Potency [5] | Potency [6] | Potency [7] | outcome [8] | outcome [9] | outcome [10] | Potency [11] | Potency [12] | Potency [13] | outcome [14] | outcome [15] | outcome [19] | Potency [20] | Potency [17]

CCCCCCCCCCCCCCCCN(C)C
inactive: cytotoxicity [1] 1.92% [at 6.97 µM] | cytotoxicity increase [2] 0.0455% [at 6.97 µM] | activity change, negative = cytotoxicity [3] 2.86% [at 6.97 µM] | cytotoxicity increase [4] 3.45% [at 6.97 µM] | cytotoxicity [5] 2.28% [at 6.97 µM] | cytotoxicity increase [6] 1.06% [at 6.97 µM] | cytotoxicity increase [7] -0.796% [at 6.97 µM] | activity change, negative = cytotoxic [8] 0.191% [at 6.97 µM] | activity change, negative = cytotoxicity [9] 5.99% [at 6.97 µM] | activity change, negative = cytotoxicity [10] 5.23% [at 6.97 µM] | activity change [11] 0.327% [at 6.97 µM, hits give high values] | activity change, negative = cytotoxicity [12] 4.22% [at 6.97 µM] | cytotoxicity increase [13] 2.33% [at 6.97 µM] | activity change, negative = cytotoxicity [14] 8.65% [at 8.39 µM] | viability change, negative = cytotoxic [15] 0.99% [at 8.39 µM] | activity, negative = inhibition [16] 15.5% [at 8.39 µM] | activity change, negative = inhibition [19] 15.1% [at 8.39 µM] | activity change, negative = cytotoxicity [18] 1.52% [at 8.39 µM]

N#Cc1cc(NC(=O)C(=O)O)c(Cl)c(NC(=O)C(=O)O)c1
inactive: Potency [1] | Potency [2] | Potency [3] | Potency [4] | Potency [5] | Potency [6] | Potency [7] | outcome [8] | outcome [9] | outcome [10] | Potency [11] | Potency [12] | Potency [13] | outcome [14] | outcome [15] | Potency [16] | Potency [17]

Cc1ccc(N)nc1
inactive: Potency [1] | Potency [2] | Potency [3] | Potency [4] | Potency [5] | Potency [6] | Potency [7] | outcome [8] | outcome [9] | outcome [10] | Potency [11] | Potency [12] | Potency [13] | outcome [14] | outcome [15] | Potency [16] | outcome [19] | outcome [18]

COC(C)(C)CC(C)=O
inactive: Potency [1] | Potency [2] | Potency [3] | Potency [4] | Potency [5] | Potency [6] | Potency [7] | outcome [8] | outcome [9] | outcome [10] | Potency [11] | Potency [12] | Potency [13] | outcome [14] | outcome [15] | Potency [16] | outcome [18]
